Records with an inconclusive call do not appear. Activity calls are given as the source filed them. Unless noted, the call rests on the fitted dose curve; in most records, active means well fitted curve in the direction sought with a large enough effect; inconclusive means small, poorly fitted or top-dose-only effect, or another doubt; inactive means no such curve, though single readings can be large; an effect the other way counts as inactive or inconclusive.

Assay [1] deals with Cytochrome P450 2D6 (Homo sapiens) (UniProt P10635). Description: qHTS Assay for Inhibitors and Substrates of Cytochrome P450 2D6 (AID 891). Further: nearly all actives have a fitted effect of over 60% in size. Further: potency means the concentration at half of the fitted maximal effect. The essentials:
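Human CYP2D6 (5 nM) with 30 uM Luciferin-ME EGE (at Km) in 100 mM KPO4, compound preincubated 10 min, then NADPH regeneration system for 60 min at room temperature. Luciferin read by luminescence; normalized to 1.43 uM quinidine.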
(In general: In qHTS, concentration-response curves come from the screen itself.)

For assay [2], the target named is ATP-dependent 6-phosphofructokinase (Trypanosoma brucei brucei) (UniProt O15648). Description: qHTS Assay to Find Inhibitors of T. brucei phosphofructokinase: hit validation (AID 492961).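 Further: luminescence reports ADP formed as PFK phosphorylates fructose-6-phosphate with ATP.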 The essentials: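 Inhibition of parasite PFK is measured as reduced ADP formation, quantified via luciferase after ATP depletion. Assay used 0.1 mM ATP, 0.5 mM F6P, 1.25 nM enzyme, 45 min incubation.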
ATP-dependent 6-phosphofructokinase (Trypanosoma brucei brucei), sequence (O15648 whole entry, looked up): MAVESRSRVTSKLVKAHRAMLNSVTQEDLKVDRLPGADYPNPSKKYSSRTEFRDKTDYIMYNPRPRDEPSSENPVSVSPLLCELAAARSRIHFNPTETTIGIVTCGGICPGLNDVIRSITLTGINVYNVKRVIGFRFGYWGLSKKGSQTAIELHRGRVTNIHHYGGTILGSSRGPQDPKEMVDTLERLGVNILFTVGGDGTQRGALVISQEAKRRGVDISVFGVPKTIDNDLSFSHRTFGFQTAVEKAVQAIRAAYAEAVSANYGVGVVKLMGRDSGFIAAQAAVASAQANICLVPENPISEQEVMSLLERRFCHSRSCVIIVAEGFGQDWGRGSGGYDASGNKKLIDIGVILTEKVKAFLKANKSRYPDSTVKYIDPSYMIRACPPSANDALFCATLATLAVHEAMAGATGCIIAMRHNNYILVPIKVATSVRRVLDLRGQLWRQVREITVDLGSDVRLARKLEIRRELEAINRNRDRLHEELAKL

The target in assay [3] is Luciferin 4-monooxygenase (Photinus pyralis) (UniProt P08659). Description: Biochemical firefly luciferase enzyme assay for NPC (AID 624030).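 Further: purified P. pyralis luciferase at 10 nM with luciferin and ATP substrate; nearly all actives have a fitted effect of over 70% in size.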 The gist of the method:
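Purified P. pyralis luciferase at 10 nM in 50 mM Tris Acetate (final), luminescence read within 5 minutes of enzyme addition to compounds. Activity normalised to PTC124 versus DMSO; concentration-response curves classed by r2, magnitude and activity.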

Assay [4] in a line: S16 Schwann cell viability assay (CellTiter-Glo assay) (AID 624031).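 Further: cellular ATP luminescence as a viability measure; nearly all actives have a fitted effect of over 70% in size.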 The essentials:
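Native S16 rat Schwann cells, 500-750 cells/well in DMEM with 10% FBS, dosed with compound after overnight culture and incubated 24h at 37 degree Celsius/5% CO2. Viability by CellTiter-Glo luminescence; % activity normalized to no-cell wells and DMSO-treated cells.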
(In ATP-based viability assays light output follows the ATP content of the culture.)

Assay [5] is described as follows: S16 Schwann cell PMP22 intronic element beta-lactamase assay (AID 624044; calls by dose curve; further: nearly all actives have a fitted effect of over 15% in size). The gist of the method:
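Rat S16 Schwann cells with beta-Lac driven by a PMP22 intronic element, compound-treated 24 h at 37 °C. LiveBLAzer FRET B/G read: 460 nm normalized to potassium clavulanate vs DMSO; 535 nm FRET as viability; concentration-effect curves classified.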

Another assay deals with 3D7. Description: qHTS profiling for inhibitors of Plasmodium falciparum proliferation (AID 504749). Further: nearly all actives have a fitted effect of over 60% in size. The settings on record: P. falciparum in erythrocytes, SYBR Green DNA, 72 h; series mostly up to 28.7 µM. The essentials:
(§1)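 P. falciparum-infected erythrocytes (0.3% parasitemia, 2.5% hematocrit) incubated with compound 72 h at 37 C, 5% CO2. Parasite DNA detected by SYBR Green after lysis, overnight at room temperature; normalised to 0.29 uM artemisinin and DMSO.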

Another assay relates to ATS189. Described as above. Particulars: P. falciparum in erythrocytes, SYBR Green DNA, 72 h; series mostly up to 28.7 µM. The gist of the method:
as §1

A further assay relates to ATS95. Described as above. Particulars: P. falciparum in erythrocytes, SYBR Green DNA, 72 h; series mostly up to 28.7 µM. The gist of the method:
as §1

The test system of a further assay is CP191. The description is as above. The settings on record: P. falciparum in erythrocytes, SYBR Green DNA, 72 h; series mostly up to 28.7 µM. The essentials:
as §1

The subject of the next assay is CP260. The description is as above. The settings on record: P. falciparum in erythrocytes, SYBR Green DNA, 72 h; series mostly up to 28.7 µM. The essentials:
as §1

Another assay concerns CP265. The description is as above. Particulars: P. falciparum in erythrocytes, SYBR Green DNA, 72 h; series mostly up to 28.7 µM. The essentials:
as §1

The test system of the next assay is CP286. The description is as above. Particulars: P. falciparum in erythrocytes, SYBR Green DNA, 72 h; series mostly up to 28.7 µM. The essentials: as §1
Another assay concerns CP335. The assay is described as above. The settings on record: P. falciparum in erythrocytes, SYBR Green DNA, 72 h; series mostly up to 28.7 µM. The gist of the method: as §1
For a further assay, the system named is DIV30. The description is as above. The settings on record: P. falciparum in erythrocytes, SYBR Green DNA, 72 h; series mostly up to 28.7 µM. The gist of the method: as §1
A further assay relates to ECU. The description is as above. Particulars: P. falciparum in erythrocytes, SYBR Green DNA, 72 h; series mostly up to 28.7 µM. The gist of the method:
as §1

For the next assay, the system named is HB3. The assay is described as above. Particulars: P. falciparum in erythrocytes, SYBR Green DNA, 72 h; series mostly up to 28.7 µM. The gist of the method:
as §1

The next assay has as its system P93_24. Described as above. Particulars: P. falciparum in erythrocytes, SYBR Green DNA, 72 h; series mostly up to 28.7 µM. The essentials: as §1
The next assay deals with PC26. The assay is described as above. The settings on record: P. falciparum in erythrocytes, SYBR Green DNA, 72 h; series mostly up to 28.7 µM. The essentials:
as §1

A further assay has as its system TAB113. The assay is described as above. The settings on record: P. falciparum in erythrocytes, SYBR Green DNA, 72 h; series mostly up to 28.7 µM. The gist of the method: as §1
The test system of another assay is TAB165. The description is as above. Particulars: P. falciparum in erythrocytes, SYBR Green DNA, 72 h; series mostly up to 28.7 µM. The gist of the method: as §1

Luciferin 4-monooxygenase (Photinus pyralis), sequence (P08659 whole entry, looked up): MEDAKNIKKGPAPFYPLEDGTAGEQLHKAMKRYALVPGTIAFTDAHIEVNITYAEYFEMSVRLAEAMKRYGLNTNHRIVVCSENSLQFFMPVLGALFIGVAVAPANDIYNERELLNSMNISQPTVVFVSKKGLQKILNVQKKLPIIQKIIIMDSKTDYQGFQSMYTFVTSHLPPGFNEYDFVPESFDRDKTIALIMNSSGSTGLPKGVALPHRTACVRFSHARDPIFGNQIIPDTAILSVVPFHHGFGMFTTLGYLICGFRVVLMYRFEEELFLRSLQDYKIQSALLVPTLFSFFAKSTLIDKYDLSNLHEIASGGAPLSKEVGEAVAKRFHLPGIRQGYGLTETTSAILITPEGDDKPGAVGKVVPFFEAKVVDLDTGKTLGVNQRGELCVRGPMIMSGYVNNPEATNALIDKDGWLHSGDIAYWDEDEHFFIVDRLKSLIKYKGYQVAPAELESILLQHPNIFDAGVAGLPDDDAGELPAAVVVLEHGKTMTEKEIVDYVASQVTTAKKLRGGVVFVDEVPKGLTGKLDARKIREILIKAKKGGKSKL
Cytochrome P450 2D6 (Homo sapiens), sequence (P10635 whole entry, looked up): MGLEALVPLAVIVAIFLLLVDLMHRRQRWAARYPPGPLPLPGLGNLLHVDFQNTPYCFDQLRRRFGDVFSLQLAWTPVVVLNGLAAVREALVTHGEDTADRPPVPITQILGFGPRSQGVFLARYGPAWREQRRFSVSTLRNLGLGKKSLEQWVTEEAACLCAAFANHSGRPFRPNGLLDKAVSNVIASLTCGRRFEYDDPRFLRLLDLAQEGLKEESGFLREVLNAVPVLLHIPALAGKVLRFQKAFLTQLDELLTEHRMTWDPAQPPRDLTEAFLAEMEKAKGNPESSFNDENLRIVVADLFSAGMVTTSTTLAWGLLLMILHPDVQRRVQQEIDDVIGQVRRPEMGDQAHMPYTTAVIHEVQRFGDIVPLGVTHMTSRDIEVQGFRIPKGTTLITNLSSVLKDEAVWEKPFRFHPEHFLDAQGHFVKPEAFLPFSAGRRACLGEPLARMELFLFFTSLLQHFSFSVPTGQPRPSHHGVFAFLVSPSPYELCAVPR

As for `COc1ccccc1-c1nc(NCc2ccccc2)c2ccccc2n1`, the Potency in [1] was 1580 nM (active).
As to `CC(C)(C)NC[C@@H](O)c1ccc(O)c(CO)n1`, the compound was classed as inactive in assay [2], in assay [3] and in [5]. Also, the Potency result (in assay [4]; with 3D7; with ATS189; in the assay on ATS95; with CP191; with CP260) was “inactive” each time. Also, the Potency entry in the assay with CP265, in the assay on CP286, in the assay with CP335, in the assay with DIV30, with ECU and in the assay with HB3 was “inactive” in each case. The Potency entry in the assay with P93_24, in the assay with PC26, with TAB113 and with TAB165 was “inactive” each time.
On to `NS(=O)(=O)c1cc2c(cc1Cl)N[C@H](Cc1ccccc1)NS2(=O)=O`, for which the outcome in [2], in assay [3] and in assay [5] was inactive. Further, the Potency result in the assay with 3D7, in the assay with ATS189, in the assay on CP191, with CP260, in the assay with CP265 and in the assay with CP286 was “inactive” in each case. In addition, the Potency result in the assay with CP335, with DIV30, with ECU, in the assay on HB3, in the assay on P93_24 and in the assay with PC26 was “inactive” each time. Besides, the Potency entry in the assay on TAB113 and with TAB165 was “inactive” in each case.
As to `COc1ccc2cc1Oc1ccc(cc1)C[C@H]1c3cc(c(OC)cc3CCN1C)Oc1c(OC)c(OC)cc3c1[C@@H](C2)N(C)CC3`, the Potency result in [1] is “inactive”.
For `C[C@]12CC[C@H]3c4ccc(O)cc4CC[C@@H]3[C@H]1CC[C@@H]2OC(=O)CCC1CCCC1`, the compound was classed as inactive in assay [2], in assay [3] and in [5]. For the same compound, the Potency result in the assay with ATS95 was “inactive”.
With `Cc1cn([C@H]2C[C@H](N=[N+]=[N-])[C@H](CO)O2)c(=O)[nH]c1=O`, the compound was classed as inactive in assay [3]. The Potency result (in [4]; with 3D7; in the assay on ATS189; in the assay on ATS95; with CP191; in the assay on CP260) was “inactive” each time. Further, the Potency entry with CP265, in the assay on CP286, in the assay with CP335, in the assay with ECU, with HB3 and with P93_24 was “inactive” each time. Besides, the Potency entry in the assay on PC26, with TAB113 and in the assay on TAB165 was “inactive” in each case.
